From PubChem BioAssay (Tox21)
Results filed as inconclusive are left out. A number with no mark means an inactive call. Calls come from the whole dose curve; as a rule, active = well fitted cell-killing curve with a large enough effect in the repeat runs; inconclusive = weak or mixed curves, or effect the other way; inactive = no such curve, though single readings can be large or run the other way.

Experiment: qHTS assay to identify small molecule agonists of the estrogen receptor alpha (ER-alpha) signaling pathway in the presence of an antagonist - cell viability counter screen (AID 1259386);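 note: cells exposed to compounds for 22 h at 37 °C before the viability read; nearly all actives have a fitted effect of over 30% in size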
Conditions: VM7Luc4E2 viability, CellTiter-Fluor fluorescence, 22 h; series mostly up to 92.4 µM; activity change, negative = cytotoxicity: at the top concentration
From the text: National Center for Advancing Translational Sciences [NCATS]
NIH Chemical Genomics Center [NCGC]
U.S. Environmental Protection Agency [EPA]
National Institutes of Environmental Health Sciences [NIEHS]
National Toxicology Program [NTP]
U.S. Food and Drug Administration [FDA]
Estrogen receptor (ER), a member of nuclear hormone receptor plays an important role in development, metabolic homeostasis and reproduction. Two subtypes of ER, ER-alpha and ER-beta, have similar expression patterns with some uniqueness in both types. Endocrine disrupting chemicals (EDCs) and their interactions with steroid hormone receptors like ER causes disruption of normal endocrine function. Therefore, it is important to understand the effect of environmental chemicals in ER signaling pathway. For identifying ER agonists, VM7Luc4E2 cell line has been used in the current assay.
VM7Luc4E2 cell line (provided by Denison MS, University of California) endogenously expresses full-length ER-alpha and is stably transfected with a plasmid containing four estrogen responsive elements (ERE) upstream of a luciferase reporter gene. This current screening for measuring luciferase reporter gene activity using VM7Luc4E2 cells against Tox21 10K library collection is a confirmation study on agonist mode screening in presence of ER-antagonist (ICI-182,780) at 10.0nM final concentration. The cytotoxicity of the compounds was tested in parallel by measuring the cell viability using CellTiter-Fluor assay system (Promega, Madison, WI) in the same wells.
Tox21 Assay Protocol Summary:
VM7Luc4E2 cells were cultured in phenol red free assay medium containing 10% charcoal stripped FBS for 5 days prior to the assay. The cells were dispensed at 4,000 cells in 4uL of assay medium per well into white wall/solid-bottom 1536-well plates (Corning Life Sciences, Corning, NY) using a Multidrop Combi (Thermo Fisher Scientific Inc., Waltham, MA) dispenser. After the assay plates were incubated at 37C and 5% CO2 for 24hr, 1uL of 10.0nM (final concentration) ICI-182,780 or assay buffer was added using two separate tips of Flying Reagent Dispenser (FRD, Aurora Discovery, San Diego, CA). Then 23nL of compounds dissolved in DMSO at 15 concentrations and positive controls or DMSO only was transferred to the assay plates by a Pintool station (Wako, San Diego, CA). The assay plates were incubated at 37C and 5% CO2 for 22hr. After 21hr incubation at 37C, 1uL/well CellTiter-Fluor reagent (Promega Corporation, Madison, WI) was added to each well using FRD and after 1hr incubation at 37C and 5% CO2, the fluorescence signal was measured on ViewLux plate reader (PerkinElmer, Shelton, CT).
% is set by controls: 0 for no effect and ±100 for the full control effect.

| Compound | activity change, negative = cytotoxicity |
| --- | --- |
| NS(=O)(=O)c1cc2c(cc1Cl)CN(C1CCCCC1)C2=O | -3.25% [at 42.5 µM] |
| O=C(O)CCSSCCC(=O)O | -1.2% |
| O=C(O)C(=O)Cc1ccccc1 | -4.39% |
| Cc1nc2n(c(=O)c1CCN1CCC(c3noc4cc(F)ccc34)CC1)CCC[C@H]2O | -2.18% [at 19 µM] |
| O=C1O[C@@H]2[C@@H](O)[C@H](O)O[C@@H]2[C@H]1O | -2.23% |
| CCOC(=O)c1ccc(OC(=O)CCCCCN=C(N)N)cc1 | 3.08% [at 42.5 µM] |
| CCOC(=O)c1ncn2c1CN(C)C(=O)c1cc(F)ccc1-2 | 4.24% [at 42.5 µM] |
| CCCC/C=C/C=C\C=O | -15.5% |
| C=C(C)C(=O)OCC(C)(C)COC(=O)C(=C)C | 1.32% |
| C=CCCCCCCCCCCCC | 3.68% |
| CCCCCCCCCCCCCC | 0.819% |
| N[C@@H](CCC(=O)N[C@@H](CS)C(=O)NCC(=O)O)C(=O)O | 5.49% [at 19 µM] |
| CC(=O)c1sc(C)nc1C | 0.0515% |
| CCC(CC)CO | -4% |
| CCCCOC(=O)c1ccccc1 | 7.11% |
| OCCCCC(O)CO (stereo not given) | 0.256% |
| CC(C)=CCOC(=O)c1ccccc1 | 0.411% |
| BrCCCCCBr | 1.35% |
| C=C(C)C(=O)OCc1ccccc1 | -0.0526% |
| O=C(NCCN1CCOCC1)c1ccc(Cl)cc1 | -1.22% [at 42.5 µM] |

| Compound | activity change, negative = cytotoxicity |
| --- | --- |
| C[C@H](N)[C@H](O)c1cccc(O)c1 | 2.69% [at 42.5 µM] |
| CCCCNc1ccc(C(=O)OCCN(C)C)cc1 | -4.82% [at 42.5 µM] |
| CC1=C(C(=O)O)N2C(=O)[C@@H](NC(=O)[C@H](N)c3ccc(O)cc3)[C@H]2SC1 | 1.08% [at 42.5 µM] |
| CC(C)NCC(O)COc1ccc(COCCOC(C)C)cc1 (stereo not given) | -5.08% [at 42.5 µM] |
| O=C(O)c1ccc(Cl)cc1Cl | 0.243% |
| CCO[Si](CCCS)(OCC)OCC | 5.44% |
| COc1ccc2c(c1)C(=O)N(CCc1ccc(S(=O)(=O)NC(=O)NC3CCCCC3)cc1)C(=O)C2(C)C | 3.54% [at 42.5 µM] |
| CCCN1C[C@H](CSC)C[C@@H]2c3cccc4[nH]cc(c34)C[C@H]21 | -7.1% [at 42.5 µM] |
| CC1=CCC(C(C)C)=CC1 | -3.57% |
| O=C(OCC(O)CO)c1ccccc1Nc1ccnc2c(C(F)(F)F)cccc12 (stereo not given) | -1.51% [at 42.5 µM] |
| COCCOCCOCCOCCO | 1.58% |
| CO[C@@H]1[C@@H](OC(N)=O)[C@@H](O)[C@H](Oc2ccc3c(O)c(NC(=O)c4ccc(O)c(CC=C(C)C)c4)c(=O)oc3c2C)OC1(C)C | 6.6% [at 42.5 µM] |
| Cc1ccc(S(=O)(=O)O)c(C)c1 | 5.74% |
| CN(C)C(=O)CNC(=O)Cc1ccccc1 | -3.23% [at 42.5 µM] |
| CN(C)c1ccc(C=O)cc1 | 1.31% |
| Cc1ccccc1OCC(O)CO (stereo not given) | 1.95% [at 42.5 µM] |
| Cc1cc(NC(=O)C2=C(O)c3ccccc3S(=O)(=O)N2C)no1 | -3.68% [at 42.5 µM] |
| COc1ccc(OC)c(Cl)c1 | 0.694% |
| OCCN(CCO)c1cccc(Cl)c1 | -4.14% |
| O=C1c2ccccc2C(=O)c2cc(S(=O)(=O)O)ccc21 | -0.728% |
